In PubChem BioAssay AID1159580 (chemical genetic matrix, 2015):
Values joined by “and” are separate entries in the source; they are usually repeats but may differ in a detail not shown here. Equal values may be shown once. Screen size: about 5,500 compounds; about 2,000 (36%) were called active. Roughly 18% stayed inconclusive and do not appear here. Cut-off read from the data, not from the text of the source: active = normalized growth mostly below about 0.91 (no sharp cut-off); inconclusive = no clear call, values can overlap the other calls; inactive = mostly above about 0.92. Some of the results follow.

Test: chemical genetic growth profiling, strain panel (AID 1159580);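 note: tested at 20 µM; growth read once vehicle control cultures reached saturation at 30 °C; 1 = growth at the plate median or of vehicle wells; lower values mean less growth of the strain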
Settings: S. cerevisiae deletion strains, growth OD

Measured: normalized growth

O=C(O)CCC1NCC2CC1CN1CCCCC21 (configuration not stated)
inactive: locus YAL013W, strain DEP1, active compounds read low 1 | locus YAL021C, strain ccr4, active compounds read low 0.97 | locus YAL026C, strain drs2, active compounds read low 0.974 | locus YAL030W, strain snc1, active compounds read low 0.969 | locus YBL061C, strain skt5, active compounds read low 0.975 | locus YBR009C, strain hhf1, active compounds read low 0.989 | locus YBR021W, strain FUR4, active compounds read low 1.01 | locus YBR023C, strain chs3, active compounds read low 0.983 | locus YBR171W, strain sec66, active compounds read low 0.999 | locus YBR229C, strain ROT2, active compounds read low 1.01 | locus YBR231C, strain swc5, active compounds read low 0.986 | locus YBR279W, strain paf1, active compounds read low 0.977 | locus YCL011C, strain gbp2, active compounds read low 0.975 | locus YCL016C, strain dcc1, active compounds read low 0.98 | locus YCL029C, strain bik1, active compounds read low 0.997 | locus YCL061C, strain MRC1, active compounds read low 0.989 | locus YCL069W, strain vba3, active compounds read low 0.985 | locus YCR088W, strain abp1, active compounds read low 0.982 | locus YDL005C, strain med2, active compounds read low 0.969 | locus YDL035C, strain GPR1, active compounds read low 1.02 | locus YDL040C, strain nat1, active compounds read low 0.982 | locus YDL074C, strain BRE1, active compounds read low 0.999 | locus YDL101C, strain DUN1, active compounds read low 1 | locus YDL134C, strain PPH21, active compounds read low 1 | locus YDL185W, strain tfp1, active compounds read low 0.997 | locus YDL192W, strain arf1, active compounds read low 0.998 | locus YDR001C, strain nth1, active compounds read low 0.967 | locus YDR069C, strain doa4, active compounds read low 0.987 | locus YDR101C, strain arx1, active compounds read low 0.999 | locus YDR137W, strain rgp1, active compounds read low 0.975 | locus YDR150W, strain NUM1, active compounds read low 0.998 | locus YDR159W, strain sac3, active compounds read low 0.978 | locus YDR162C, strain NBP2, active compounds read low 1 | locus YDR195W, strain ref2 0.975 | locus YDR297W, strain sur2, active compounds read low 0.974 | locus YDR318W, strain mcm21, active compounds read low 1.02 | locus YDR334W, strain swr1, active compounds read low 0.931 | locus YDR335W, strain msn5, active compounds read low 0.969 | locus YDR388W, active compounds read low 0.994 | locus YDR392W, strain spt3, active compounds read low 0.914 | locus YDR502C, strain sam2, active compounds read low 0.988 | locus YEL003W, strain gim4, active compounds read low 0.967 | locus YEL037C, strain rad23, active compounds read low 0.999 | locus YEL061C, strain CIN8 (second series), active compounds read low 0.97 | locus YEL061C, strain CIN8, active compounds read low 1.02 | locus YER015W, strain faa2, active compounds read low 0.966 | locus YER016W, strain bim1, active compounds read low 0.973 | locus YER110C, active compounds read low 0.999 | locus YER111C, strain swi4, active compounds read low 0.98 | locus YER155C, strain BEM2 (second series), active compounds read low 0.999 | locus YER155C, strain BEM2, active compounds read low 1 | locus YER167W, strain BCK2, active compounds read low 1 | locus YFR010W, strain ubp6, active compounds read low 0.974 | locus YGL078C, strain dbp3, active compounds read low 0.982 | locus YGL086W, strain mad1, active compounds read low 1.02 | locus YGL167C, strain pmr1, active compounds read low 0.965 | locus YGL173C, strain kem1, active compounds read low 0.963 | locus YGL227W, strain vid30, active compounds read low 0.986 | locus YGL240W, strain doc1, active compounds read low 0.985 | locus YGL248W, strain PDE1, active compounds read low 1 | locus YGL253W, strain hxk2, active compounds read low 0.978 | locus YGR078C, strain PAC10, active compounds read low 1 | locus YGR135W, strain pre9, active compounds read low 0.98 | locus YGR229C, strain SMI1, active compounds read low 0.983 | locus YGR252W, strain gcn5, active compounds read low 1.06 | locus YHR013C, strain ard1, active compounds read low 0.95 | locus YHR027C, strain rpn1, active compounds read low 0.953 | locus YHR030C, strain SLT2, active compounds read low 1.01 and 1.03 | locus YHR079C, strain IRE1 (second series), active compounds read low 1 | locus YHR079C, strain IRE1, active compounds read low 1.01 | locus YHR094C, strain hxt1, active compounds read low 0.999 | locus YHR129C, strain ARP1, active compounds read low 1.01 | locus YHR142W, strain chs7, active compounds read low 0.938 | locus YHR200W, strain rpn10, active compounds read low 1 | locus YIL066C, strain RNR3, active compounds read low 1.02 | locus YIL073C, strain SPO22, active compounds read low 1.03 | locus YIL125W, strain kgd1, active compounds read low 0.993 | locus YIR030C, strain dcg1, active compounds read low 0.986 | locus YJL092W, strain hpr5, active compounds read low 0.979 | locus YJL095W, strain BCK1 (second series), active compounds read low 0.976 | locus YJL095W, strain BCK1, active compounds read low 1 | locus YJL115W, strain asf1, active compounds read low 0.958 | locus YJL129C, strain trk1, active compounds read low 0.952 | locus YJL134W, strain LCB3, active compounds read low 0.999 | locus YJL154C, strain vps35, active compounds read low 0.967 | locus YJL164C, strain tpk1, active compounds read low 0.976 | locus YJL166W, strain qcr8, active compounds read low 0.975 | locus YJL168C, strain set2, active compounds read low 0.995 | locus YJL187C, strain SWE1 (second series), active compounds read low 1.01 | locus YJL187C, strain SWE1, active compounds read low 0.974 | locus YJR043C, strain POL32, active compounds read low 1.03 | locus YJR066W, strain TOR1, active compounds read low 0.98
